Bioassay records from PubChem.
Most compounds without a hit are left out; they make up all but 3.3% or so of the library.
Sm TGR inh = inhibitors of Schistosoma mansoni thioredoxin glutathione reductase. Q962Y6. Potency, µM (doses to about 114 µM), without a hit: at the top dose activity change, negative = inhibition, hits mostly inhibitors. purified TGR, DTNB reduction, TNB absorbance 405 nm. 360,000 compounds, 3% hits. AID 485364; note: nearly all actives have a fitted effect of over 60% in size
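TGR 20 nM + NADPH 100 uM (dispensed conc.), cpd preinc 15 min RT; start with NADPH (500 uM addition) then DTNB (15 mM addition). Kinetic TNB absorbance, 405 nm filter. Four-parameter Hill fit across titration.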
AmpC detergent = inhibitors of E. coli AmpC beta-lactamase with detergent; AmpC hydrolysis of nitrocefin, absorbance 480 nm, 0.01% Triton; Potency, µM (titrated, usually from 114 µM), for the others: at the top dose activity change, negative = inhibition, actives largely listed as inhibitors; 370,000 compounds, 0.041% hits; AID 485294;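 note: 0% = no-compound wells and -100% = no-enzyme wells; nearly all actives have a fitted effect of over 25% in size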
Target sequence (P00811 whole entry, looked up): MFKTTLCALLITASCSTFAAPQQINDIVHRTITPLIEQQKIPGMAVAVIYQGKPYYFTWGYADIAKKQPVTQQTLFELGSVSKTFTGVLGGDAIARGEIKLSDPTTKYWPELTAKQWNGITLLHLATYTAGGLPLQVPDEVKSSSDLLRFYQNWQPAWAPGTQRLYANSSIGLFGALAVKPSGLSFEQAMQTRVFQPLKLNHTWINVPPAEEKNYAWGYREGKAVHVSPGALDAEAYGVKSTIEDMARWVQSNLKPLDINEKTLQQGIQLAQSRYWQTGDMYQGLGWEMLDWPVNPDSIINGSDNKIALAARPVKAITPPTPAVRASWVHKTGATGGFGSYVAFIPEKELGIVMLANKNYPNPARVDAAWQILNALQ
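20 mM phosphate pH 7.0 + 0.01% (detergent screen) or 0.0001% Triton X-100; 5.3 nM AmpC reagent; cpd preinc 15 min RT; nitrocefin (800 uM stock) to start; A480 q20 s × 4 min; Activity was normalised to no-enzyme and no-compound control wells.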
AmpC inh no detg = blocks E. coli AmpC beta-lactamase in detergent-free assay | Potency, µM (doses to about 57.1 µM), without a hit: top-dose activity change, negative = inhibition, hits mostly inhibitors | 330,000 compounds, 0.52% hits | AID 485341 | AmpC nitrocefin hydrolysis, absorbance 480 nm, 0.0001% Triton;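 note: plate controls were no compound for no effect and no enzyme for full effect; nearly all actives have a fitted effect of over 20% in size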
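20 mM phosphate pH 7.0 + 0.01% (detergent screen) or 0.0001% Triton X-100; 5.3 nM AmpC reagent; cpd preinc 15 min RT; nitrocefin (800 uM stock) to start; A480 q20 s × 4 min; Activity was normalised to no-enzyme and no-compound control wells.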
* hit, by the source's call; ? = inconclusive; / = no result shown; [ ] = dose if it differs, or a comment. Calls come from the whole dose curve; as a rule, active = well fitted curve in the direction sought with a large enough effect; inconclusive = small, poorly fitted or top-dose-only effect, or another doubt; inactive = no such curve, though single readings can be large; an effect the other way counts as inactive or inconclusive. Unless noted, % is set by controls: 0 for no effect and ±100 for the full control effect; potency is the fitted concentration of half-maximal effect.

SMILES	Sm TGR inh	AmpC detergent	AmpC inh no detg
Cc1ccc(CNC(=O)CCCc2nnc3n(C)c(=O)c4sccc4n23)cc1	-1.8%	8.2%	/
CC(=O)Oc1cccc(N2C(=O)c3cccc4c([N+](=O)[O-])ccc(c34)C2=O)c1	1.0%	-13.6%	-1.5%
COc1ccccc1C1Nc2c(sc3nc(C)cc(C)c23)C(=O)N1c1ccccc1 (stereo not drawn)	-1.5%	-0.4%	/
COc1ccccc1/C=C1\CCCC2=C1Nc1nnnn1C2c1ccccc1OC (stereo not drawn)	3.98µM*	-7.6%	-57.3%
CC(=O)COc1ccc2c(c1C)O/C(=C\c1ccco1)C2=O	20µM*	10.1%	46.6%
O=c1c(Br)c(N2CCCC2)cnn1-c1ccccc1	1.0%	-1.5%	-11.1%
COc1ccccc1C(=O)N1CCC(c2noc(-c3ccc(S(=O)(=O)N4CCCC4)cc3)n2)CC1	6.2%	12.7%	/
CCC1=[N+](C)CCn2c(C)ccc21	5.9%	?	-17.1%
CCc1nn(C(CC)C(=O)NCc2ccc(OC)c(OC)c2)c(=O)c2cc3oc(C)cc3n12 (stereo not drawn)	4.5%	17.3%	/
O=C(Cn1c(=O)n(CCc2ccccc2)c(=O)c2cccnc21)Nc1ccc(F)cc1	-4.5%	-4.9%	/
COc1cccc(NC(=O)N(CCC(C)C)C2CCN(C(C)C)CC2)c1	5.3%	8.7%	/
CCOC(=O)N1C(=O)[C@](c2ccc(Cl)cc2)(C(C)C)N1C(=O)OCC	17.8µM*	-2.7%	53.5%
CCOc1ccc(NC(=O)C2CCN(c3nnc(C)c4c(C)n(-c5ccccc5)nc34)CC2)cc1	-0.4%	25.2%	/
N#Cc1c(NC(=O)CSc2nnc(-c3ccco3)n2-c2ccccc2)sc2c1CCC2	56.2µM*	-6.8%	-44.7%
COc1ccc(-n2c(=S)[nH]c(=O)c3cccnc32)cc1	17.8µM*	-4.8%	-10.8%
CC(C)OC(=O)Cn1c(-c2ccccc2)c(-c2ccccc2)nnc1=O	0.4%	-7.5%	5.9%
CCCCCCSc1ccc([C@@H]2[C@H]3C(=O)N(C)C(=O)[C@H]3[C@]3(C(=O)OC)CCCCN23)cc1OC	?	-2.7%	179.6%
Cc1ccc(-c2nc3cccnc3s2)cc1NC(=O)Cc1ccccc1	-2.1%	-6.6%	/
Cc1cccc(OC(C)C(=O)Nc2ncn[nH]2)c1 (stereo not drawn)	9.1%	-8.5%	/
CC(C)(C)NC(=O)C(c1ccc(Cl)cc1)N(Cc1ccco1)C(=O)CCl (stereo not drawn)	11.2µM*	?	7.1%
NNC(=O)/C(=C\c1cccs1)NC(=O)c1ccccc1	5.5%	?	-32.2%
COC(=O)c1c(NC(=O)CS(=O)(=O)c2ccc(C)cc2)sc2c1CCCCC2	-18.8%	-4.0%	/
CCCOc1ccc(N2C(=O)CC(N(CCC)C(=O)CCC(=O)O)C2=O)cc1 (stereo not drawn)	-8.8%	-1.3%	-27.4%
O=C(c1cccc(S(=O)(=O)N2CCc3ccccc3C2)c1)N1CCN(c2ccccc2)CC1	3.8%	-9.3%	28.8%
O=C(CCl)N=c1sccn1Cc1ccccc1Cl	0.0%	-6.5%	-18.4%
SMILES	Sm TGR inh	AmpC detergent	AmpC inh no detg
CN(C)S(=O)(=O)c1ccc(Cl)c(NC(=O)COC(=O)/C=C/c2ccco2)c1	35.5µM*	-0.1%	-24.8%
COc1ccc(Cl)cc1S(=O)(=O)Nc1ccc2[nH]c(=O)[nH]c2c1	-0.6%	14.3%	/
COc1ccccc1CNC(=O)C(=O)NCC(c1cccnc1)N1CCN(c2ccc(F)cc2)CC1 (stereo not drawn)	-14.0%	4.7%	/
CCCSc1ncc(Cl)c(C(=O)Nc2sc3c(c2C(=O)NCC)CCCC3)n1	0.9%	-1.6%	/
COCCNC(=O)CSc1cn(CC(=O)N2CCCCCC2)c2ccccc12	2.9%	2.8%	/
COc1ccc(Oc2coc3c(CN(C)C)c(O)ccc3c2=O)cc1	-27.2%	-13.7%	-11.0%
Cc1ccc(-c2cc(-c3ccccc3Cl)c(C#N)c(N)n2)o1	?	-12.6%	-30.6%
CCCOc1ccc(NC(=O)CC2C(=O)N(c3cccc(OC)c3)C(=O)N2CCc2ccncc2)cc1 (stereo not drawn)	1.5%	11.7%	/
O=c1[nH]c(CS(=O)(=O)c2ccccc2)nc2ccccc12	?	?	-16.2%
COC(=O)/C=C/c1ccc2c(c1)OCO2	-1.0%	-0.9%	-10.0%
O=C(Cc1ccc(F)cc1)NCCc1csc2nc(-c3ccc(Cl)cc3)nn12	-1.3%	17.9%	/
COc1ccccc1NC(=O)CSc1sc2c(O)cc(=O)[nH]c2c1C#N	14.1µM*	-1.1%	-38.7%
Cc1ccc(/C=C/C(=O)O)cc1S(=O)(=O)Nc1ccc(C(=O)O)cc1	35.5µM*	2.3%	-4.3%
CCCn1cnc2c(c1=O)c1nc3ccccc3nc1n2Cc1ccccc1OC	-0.1%	2.7%	-8.3%
COc1ccc(N2C(=O)CC(N(C)CCc3ccc(OC)c(OC)c3)C2=O)cc1 (stereo not drawn)	-1.0%	-3.5%	100.5%
O=C(c1cc2cc(F)ccc2[nH]1)N1CCN(C(=O)c2ccco2)CC1	39.8µM*	-1.8%	-1.1%
O=C(CCCCCCCC(=O)c1ccccc1)c1ccccc1	1.0%	?	-14.1%
S=c1[nH]nc(-c2ccncc2)n1/N=C/C=C/c1ccco1	22.4µM*	-0.3%	-28.8%
Cc1ccc(/C=C/C(=O)Nc2cccc(S(=O)(=O)N3CCOCC3)c2)o1	11.2µM*	5.0%	-18.6%
CC(C)n1c(NCCO)nc2ccccc21	7.8%	-2.4%	-7.5%
COc1ccc(-n2c(C)cc(C(=O)CN3C(=O)c4ccccc4C3=O)c2C)cc1	5.5%	4.9%	-7.3%
O=C(CCNc1cccc(F)c1)c1cc2ccccc2o1	0.355µM*	5.7%	-7.9%
Cn1nnnc1SCC1=C(C(=O)O)N2C(=O)C(NC(=O)Cn3nc(C(F)F)cc3C3CC3)C2SC1 (stereo not drawn)	3.55µM*	2.5%	5.6%
C/C(=N\NC(=O)c1ccccc1C)c1cccnc1	0.0%	1.7%	0.2%
O=c1c2c([nH]c3ccccc13)C(=C1CCCC1)CC2	12.6µM*	?	-31.9%
SMILES	Sm TGR inh	AmpC detergent	AmpC inh no detg
Cc1nn(C(=O)c2ccc(Cl)cc2)c(C)c1S(=O)(=O)N1CCCCCC1	-9.6%	1.1%	/
C=CC[N+]1(C)CC[C@]23c4c5ccc(O)c4O[C@H]2C(=O)CC[C@@]3(O)[C@H]1C5 (stereo partly drawn)	50.1µM*	?	-16.4%
CCCCCn1c(C(Cc2ccccc2)NC(=O)COC)nc2ccccc21 (stereo not drawn)	7.1%	?	1.26µM*
O=C(N/N=C/c1ccc(N2CCOCC2)o1)c1cccc(F)c1	10µM*	4.6%	-2.4%
CCOc1ccc2ncc3c(-c4cccc(OC)c4)nn(-c4ccccc4)c3c2c1	-8.3%	?	/
CCC(=O)OCC(=O)N=c1sccn1Cc1ccccc1Cl	-7.4%	4.3%	45.1%
COc1cccc(C(=O)Nc2ccc(-c3nc4ccccc4s3)cc2Cl)c1	2.2%	-4.0%	/
COc1ccccc1C1CC(c2ccco2)=NN1S(C)(=O)=O (stereo not drawn)	?	-6.1%	-19.6%
Cc1cccc2c1NC1(CCCC1)CC2C (stereo not drawn)	?	-5.1%	-12.8%
